Compound activity as filed in PubChem.
Hits are enriched below; roughly 0.29% of the tested compounds scored in any of these assays.
CatL inh: inhibitors of human cathepsin L, biochemical. Procathepsin L (Homo sapiens), P07711. purified cathepsin L, fluorogenic substrate, fluorescence. inhibition, %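 (tested at 10 µM)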. 58,000 tested, 0.17% active. AID 460, 2006; in the data active = inhibition above about 45%
Target sequence (P07711 114-288 limits assumed): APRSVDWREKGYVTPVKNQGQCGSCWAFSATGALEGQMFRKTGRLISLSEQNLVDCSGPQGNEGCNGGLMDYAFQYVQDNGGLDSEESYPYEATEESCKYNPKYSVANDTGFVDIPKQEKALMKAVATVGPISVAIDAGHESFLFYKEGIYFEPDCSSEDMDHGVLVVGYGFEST
Target sequence (P07711 292-333 limits assumed): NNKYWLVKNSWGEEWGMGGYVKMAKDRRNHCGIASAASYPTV
CatB mixtures: cathepsin B inhibitors from pooled compounds, primary screen, biochemical, compound mixtures, AMC fluorescence. P07858. Purified cathepsin B, AMC dipeptide fluorescence. inhibition, %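 (ten-compound pools at 5 µM per compound and 50 µM total)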. 62,000 tested, 0.06% active. AID 488, 2006; in the data active = inhibition above about 22%, passing the limit was not always enough; inconclusive = no clear call, values can overlap the other calls
CatB inh: human cathepsin B inhibitors, primary screen, biochemical, fluorogenic substrate | 63,000 tested, 0.1% active | inhibition, %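 (tested at 10 µM)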 | purified cathepsin B, fluorescence | AID 453, 2006; in the data active = inhibition above about 21%
CatS block: inhibitors of human cathepsin S, biochemical, compound mixtures; P25774; recombinant cathepsin S, AMC dipeptide fluorescence, pooled mixtures; inhibition, %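 (tested at 5 µM per compound within 10-compound mixtures)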; 62,000 tested, 0.06% active; in the data active = inhibition above about 32%, passing the limit was not always enough; inconclusive = no clear call, values can overlap the other calls
A number is an active result; . = inactive; ? = inconclusive; / = no result shown.

SMILES | CatL inh | CatB mixtures | CatB inh | CatS block
O=C(c1ccc(CS(=O)(=O)c2ccccc2)o1)N1CCC2(CC1)OCCO2 | . | . | . | .
C=C(C)CSc1nnc([C@@H](N)Cc2c[nH]c3ccccc23)o1 | / | . | . | .
c1cncc(C2CC(c3cccs3)n3ncnc3N2)c1 (configuration not stated) | . | . | . | .
Cn1cccc1CNCCc1ccccc1F | 54 | . | . | .
CCc1ccccc1NC(=O)CSc1nnc([C@@H](N)Cc2c[nH]c3ccccc23)o1 | 120 | . | . | .
CCn1nc(-c2cccs2)nc2c(=O)n(C)c(=O)nc1-2 | 81 | 86 | 82 | 87
Cc1ccc(NC(=O)CSc2nnc([C@@H](N)Cc3c[nH]c4ccccc34)o2)c(C)c1 | 93 | . | . | .
COc1cc2c(cc1OC)-c1c(OC)c(OC)cc3c1C(C2)N(C)CC3 (configuration not stated) | . | . | 27 | ?
CC1CC2(O)c3nonc3CCC2N1O (configuration not stated) | . | . | . | .
ClC1=CCC2CN(CCN3CCCCC3)CC2C1 (configuration not stated) | . | . | . | .
